An excerpt weighted towards active compounds, which were near 2.3% of everything screened.
Nrf2 block – Nrf2 qHTS screen for inhibitors. A549 ARE-Fluc reporter, luciferase luminescence, 18-24 h. Potency, µM (doses to about 46 µM), inactives show top-dose activity change, negative = inhibition, actives largely listed as inhibitors. 360,000 tested, 2.1% active; further: potency means the concentration at half of the fitted maximal effect; on the % scale 0 is the no-effect control and ±100 the full control effect; nearly all actives have a fitted effect of over 60% in size
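Two sequential reads on A549 ARE_Fluc cells exposed to compound for 18-24 h: a CellTiter-Fluor fluorescence read for viability, then a luciferase luminescence read for Nrf2/ARE activity.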
Giardia kill – Small Molecules that selectively kill Giardia lamblia: qHTS; Giardia lamblia trophozoite viability; activity change, % at 7.66 µM, hits read low; 340,000 tested, 0.15% active; AID 540267, 2011; in the data active means activity change below about -80%; inconclusive means between about -30% and that limit;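 further: parasites exposed to compound for two days anaerobically before the ATP read; on the % scale 0 is the no-effect control and ±100 the full control effect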
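Trophozoite viability was measured as ATP-dependent luminescence, read 15-30 min after reagent addition. Before that, parasites at 100 cells/well were exposed to compounds for 48 h, anaerobically, at 37 deg C.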
Anesthetic bind – qHTS Assay for Identification of Novel General Anesthetics; 350,000 tested, 0.074% active; Ferritin light chain (Equus caballus), P02791; apoferritin/1-aminoanthracene competitive binding, fluorescence; Potency, µM (top dose mostly 77.5 µM), for inactives: top-dose activity change, negative = displacement, hits mostly inhibitors; AID 485281, 2010; further: potency means the concentration at half of the fitted maximal effect; on the % scale 0 is the no-effect control and ±100 the full control effect; nearly all actives have a fitted effect of over 20% in size
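Steps: apoferritin (10 uM) was premixed with half-saturated 1-AMA in PBS, compounds were pin-transferred, plates stood 10 min at room temperature, fluorescence was read at 380/535 nm, and curves were fitted with a Hill equation.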
mIDH1 inhibitor – qHTS for Inhibitors of mutant isocitrate dehydrogenase 1 (IDH1): qHTS. Potency, µM (top dose mostly 76.6 µM), inactives show top-dose activity change, negative = inhibition, hits mostly inhibitors. IDH1-R132H enzyme, NADPH consumption, diaphorase/resazurin fluorescence. 390,000 tested, 0.093% active. AID 602179, 2012; further: potency means the concentration at half of the fitted maximal effect; on the % scale 0 is the no-effect control and ±100 the full control effect; nearly all actives have a fitted effect of over 65% in size
Target sequence (O75874 whole entry R132H, stated change not applied): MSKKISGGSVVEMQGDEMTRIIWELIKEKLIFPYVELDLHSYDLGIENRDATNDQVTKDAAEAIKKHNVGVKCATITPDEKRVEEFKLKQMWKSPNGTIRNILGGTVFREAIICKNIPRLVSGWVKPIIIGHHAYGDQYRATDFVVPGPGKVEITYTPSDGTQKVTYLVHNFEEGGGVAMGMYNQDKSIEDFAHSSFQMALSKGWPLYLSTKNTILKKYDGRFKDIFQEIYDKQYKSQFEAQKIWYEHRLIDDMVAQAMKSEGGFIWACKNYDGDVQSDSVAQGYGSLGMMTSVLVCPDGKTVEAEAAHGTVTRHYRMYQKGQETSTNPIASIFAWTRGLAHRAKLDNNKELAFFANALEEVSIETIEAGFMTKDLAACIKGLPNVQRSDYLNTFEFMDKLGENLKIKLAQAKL
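IDH1-R132H (0.5 ug/mL) preincubated 30 min with compound, then NADPH (0.016 mM) and alpha-KG (2 mM) added; 80 min at RT, pH 7.5. Remaining NADPH coupled via diaphorase/resazurin to fluorescence (540/590 nm); concentration-response curves normalized to no-enzyme control.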
A549 tox – Nrf2 qHTS screen for inhibitors: counterscreen for cytotoxicity; Potency, µM (highest dose often 46 µM), without a hit: at the highest dose activity change, negative = cytotoxicity, most hits filed as inhibitors; 390,000 tested, 0.16% active; AID 504648, 2011; A549 ARE-Fluc cells, CellTiter-Fluor viability, 18-24 h; further: potency means the concentration at half of the fitted maximal effect; on the % scale 0 is the no-effect control and ±100 the full control effect
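Cytotoxicity counterscreen: CellTiter-Fluor fluorescence was measured in A549 ARE_Fluc cells after 18-24 h of compound exposure in a concentration series. The subsequent BugLite luminescent read reports ARE-luciferase activity.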
Nrf2 activator – qHTS of Nrf2 Activators; AREc32 ARE-luciferase reporter (MCF7-derived line), luminescence, 24 h; Potency, µM (highest dose often 46.1 µM), for inactives: at the highest dose activation, most hits filed as activators; 410,000 tested, 0.31% active; AID 624171, 2012; further: potency means the concentration at half of the fitted maximal effect; % of control where 0% means no effect; nearly all actives have a fitted effect of over 65% in size
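Nrf2 activation is followed as ARE-luciferase induction in the AREc32 line after one day of compound treatment; luminescence is read with Steady-Glo.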
An asterisk follows results filed as active; ? = inconclusive; nt = no result given; [ ] = dose if it differs, or a comment. Unless noted, the call rests on the fitted dose curve; in most records, active means well fitted curve in the direction sought with a large enough effect; inconclusive means small, poorly fitted or top-dose-only effect, or another doubt; inactive means no such curve, though single readings can be large; an effect the other way counts as inactive or inconclusive.

SMILES	Nrf2 block	Giardia kill	Anesthetic bind	mIDH1 inhibitor	A549 tox	Nrf2 activator
O=C(N/N=C\C=C\c1ccco1)c1cncc(Br)c1	-23%	-2	7%	-7%	-3%	13µM*
c1nc(NCCc2cnc[nH]2)c2ccc(-c3ccc4c(c3)OCO4)cc2n1	11%	nt	nt	nt	18%	nt
Cc1ccc(C(=O)/C=C/C(=O)O)cc1	4%	5	8%	2%	12%	22µM*
COc1ccc(CCN2C(=O)c3oc4ccc(F)cc4c(=O)c3C2c2ccc(C(C)(C)C)cc2)cc1 (stereo unspecified)	4%	nt	-9%	10%	?	0%
O=C(Nc1ccc(F)c(Cl)c1)c1nsc(Cl)c1Cl	4%	5	-23%	4%	-2%	3.2µM*
Nc1c(C(=O)NCc2ccccc2)c2nc3ccccc3nc2n1CCCN1CCOCC1	?	-8	150%	6%	-14%	-3%
COc1ccc(NC(=O)CSc2nc(=O)n(CCN3CCOCC3)c3c2CCC3)cc1	0%	-8	nt	1%	-4%	0%
O=C(Nc1ccc(Cc2ccncc2)cc1)C1CCC(N2C(=O)C3C4C=CC(C5CC45)C3C2=O)CC1 (stereo unspecified)	18µM*	7	?	-3%	?	0%
N=c1scc(-c2ccccc2)n1/N=C/c1ccco1	3%	3	2%	7%	-6%	11µM*
COc1ccc(CCNC(=O)c2cccnc2)cc1OC	nt	0	-6%	11%	-7%	0%
Cc1[nH]n2c(=O)cc(-c3ccc(Cl)cc3)nc2c1-c1ccccc1	7.3µM*	nt	8%	-27%	-17%	0%
COc1ccccc1-c1c(C)nn2c(N3CCCCCC3)cc(C)nc12	26µM*	-11	-4%	16%	?	-1%
CCCCNc1cc(C)nc(NCc2ccccc2)n1	18µM*	9	?	5%	-16%	9%
CN(C)c1cccc(S(=O)(=O)N2CCN(S(=O)(=O)c3ccc4c(c3)OCCO4)CC2)c1	4%	nt	nt	nt	-3%	nt
CCOC(=O)c1ccc(N2C(=O)c3n[nH]c(-c4cccs4)c3C2c2cccc(OC)c2)cc1 (stereo unspecified)	21µM*	nt	-17%	-1%	?	-2%
COC(=O)c1ccc2nc(-c3cccc(Br)c3)c(CC3CCCCC3)n2c1	nt	nt	nt	nt	nt	8.9µM*
C[C@H](NC(N)=O)C(=O)N1CCN(S(=O)(=O)c2ccc3ccccc3c2)CC1	6%	-14	0%	0%	1%	0%
CSc1ccc(CCNC(=O)C2=C(C)C(=O)OC23CCCCC3)cc1	-5%	nt	-10%	nt	-10%	-1%
COc1cc(OC)c(NC(=O)c2csc(C)c2)cc1Cl	21%	18	-4%	17%	-3%	13µM*
COC(=O)c1ccc(N=C2S/C(=C\c3cc(C)n(-c4cccnc4)c3C)C(=O)N2C)cc1	26µM*	11	-15%	1%	?	0%
COCc1cc(=O)n2[nH]cc(-c3ccccc3)c2n1	5%	-3	2%	12%	-4%	2%
Cc1cc(-c2ccc(S(=O)(=O)Nc3cccc(C)c3C)s2)on1	?	nt	?	0%	-13%	-1%
O=C1Cc2cc(S(=O)(=O)N3CCN(c4ccc(Cl)cc4)CC3)ccc2N1	-8%[92.2 µM]	nt	nt	nt	15%[92.2 µM]	nt
COCC(=O)N/N=C/c1c(C)[nH]n(-c2ccccc2)c1=O	15µM*	-18	0%	2%	?	2%

Compound activity deposited in PubChem BioAssay by National Center for Advancing Translational Sciences (NCATS).
